This is an account of results in ChEMBL document CHEMBL3988442, “University of Dundee, Small-Polar-MMV Screening Library” (2021).

Hit rate of the full screen: of about 38,000 compounds, about 1,200 (3.2%) showed an effect of 50% or more. The median lay at about -58%. This is one part of a sample in which strong results are shown more often than they occur.

The test deals with Plasmodium falciparum. The test can be described thus: Calibr Malaria Delayed Death Assay SOP. In kind it is functional, organism-based. Also on record: scale not given: in the data most compounds retested in dose-response had high values. To be noted: concentration 4.99e-06 (unit not given; other assays of the set use mol/L).
As for `Cc1c(CN2CCCCC2)c(O)n(CCCO)c(=O)c1C#N`, the “Percent Effect” value is -126.8%.
Turning to `Cc1n[nH]c(C)c1CNc1nc(-c2ccco2)nc2c1CCNCC2`, the “Percent Effect” value was 17%.
Consider `CNC(=O)CN(C)CC1(c2ccc(Br)cc2)CC1`, for which the “Percent Effect” value stood at 20.85%.
As to `O=C(NC1CCCN(CCCc2ccccc2)C1)c1ccc(Cl)s1` (centres undefined), the “Percent Effect” value is listed as 59.33%.
In the case of `Cc1cccc(N2CCC(N3CCC4(CCCNC4=O)C3)CC2)c1C` (centres undefined) it was 41%; in that of `Cl.NC(CC1CCCCC1)c1ccccc1` (centres undefined), 55.85%; in that of `Cc1cnccc1-c1cc(NCCO)nc2[nH]ccc12`, -75.39%.
`O=C(O)C(F)(F)F.c1cnc(N2CCCC3(COCCN(CC4CC4)C3)C2)nc1` (centres undefined): the “Percent Effect” value is given as 37.44%.
In the case of `COc1ccccc1CCNC(=O)N1CCC(n2cncn2)CC1` it was -50.18%.
In the case of `NS(=O)(=O)c1ccc(CNCC(=O)NCc2ccc(Cl)cc2Cl)cc1` it was -66.27%; in that of `Cc1ccccc1CC(=O)N1C[C@@H]2COC[C@]2(CN(C)C)C1.O=C(O)C(F)(F)F`, -70.43%.
Under `CC(O)CN1CCC(CNCc2cn(-c3ccccc3)nn2)CC1` (centres undefined) stands -67.96%; under `Nc1nccc(N2CCC(c3cc(Cc4ccccc4)n[nH]3)CC2)n1`, 35.49%; under `COc1ccc(CN2CCOCC3(CCN(C4CCOCC4)C3)C2)cc1.O=C(O)C(F)(F)F.O=C(O)C(F)(F)F` (centres undefined), 59.83%.
For `Cc1[nH]ncc1C(=O)NCC(CO)Cc1ccc(Cl)cc1` (centres undefined), the “Percent Effect” value turned out to be -37.01%.
Under `Fc1ccc(CN2CCOCC3(CCN(Cc4nccs4)C3)C2)cc1.O=C(O)C(F)(F)F.O=C(O)C(F)(F)F` (centres undefined) stands -2.709%; under `Cn1nc(-c2ccccc2)c(Cl)c1C(=O)O`, 13.43%.
In the case of `O=C(CCc1nnc2ccccn2c1=O)NCc1ccco1` it was -46.43%.
In the case of `CCN(C(=O)C1=NN(c2ccccc2)C(=O)CN1)c1ccccc1` it was -71.25%; in that of `c1ccc2c(c1)cnn2CCCNC1CCOC2(CCOCC2)C1` (centres undefined), 68.4%; in that of `O=C(NCC1(O)CCC1)c1c(O)cc(Cl)cc1Cl`, -101.6%.
Regarding `CC(c1ccc(S(C)(=O)=O)cc1)N(C)C(=O)c1ccccc1I` (centres undefined), the “Percent Effect” value is given as -43.05%.
As to `Cc1ccc(O)c(CNC2CCc3nc(C)nn3C2)n1` (centres undefined), the “Percent Effect” value is reported as -50.72%.
In the case of `CCOc1cncc(N2CCN(c3ccccc3F)CC2)n1` it was -93.07%; in that of `Cc1cccc(CN2C[C@@H]3CCCO[C@@H]3[C@H](Nc3ccccn3)C2)n1`, 55.52%.
As to `NC(=O)c1cnc2n1CCN(C(=O)c1cccc(Cn3cccn3)c1)C2`, the “Percent Effect” value was -26.24%.
Turning to `CCCS(=O)(=O)N1CCOC2(CCCN(c3ccccn3)C2)C1.O=C(O)C(F)(F)F` (centres undefined), the “Percent Effect” value is given as -72.32%.
In the case of `COc1cccn(CC(=O)N2CCC3(CCNCC3)C2)c1=O` it was -26.75%.
Under `CCc1c(C)sc2ncnc(N3CCN(C4CCOCC4)CC3)c12` stands 31.3%; under `COc1cccc(CNc2cc(C)nc(-c3ccncc3)n2)c1OC`, 88.78%.
With `CC(NCCc1nccn1Cc1ccccc1)c1ccsc1` (centres undefined), the “Percent Effect” value is 82.98%.
As to `CN(Cc1ccccc1)c1ncccc1CNC1CCSCC1`, the “Percent Effect” value was 25.77%.
Under `Cc1csc2ncc(-c3ccnc(N4CCC[C@@H]4CO)n3)c(=O)n12` stands -191.9%; under `Cn1cc(I)c(C(=O)NC2CCCCC2)n1`, -69.52%.
In the case of `COc1nccnc1-c1cc(NC2CCCC2)nc2[nH]ccc12` it was 19.53%; in that of `CN(Cc1cccnc1)[C@@H]1CN(c2ccccn2)[C@@H]2CCCO[C@H]12`, -39.6%.
In the case of `CC(C)N1CCOC(Cc2nn3c(Cc4ccccc4)nnc3s2)C1` (centres undefined) it was -78.89%; in that of `CCS(=O)(=O)NC1CCCN(c2cc(C)ccc2F)C1=O` (centres undefined), 0.205%.
As for `O=S1(=O)N=C(CSCc2ccccc2)Nc2ccccc21`, the “Percent Effect” value is on record as -68.12%.
In the case of `C=C(C)CN(CC)C(=O)c1cc(F)ccc1N1CCN(C)CC1` it was -6.643%.
`CC1CCCN(C(=O)Nc2ccc(F)c(C(N)=O)c2)C1` (centres undefined): the “Percent Effect” value is recorded as -56.74%.
Under `FC(F)(F)c1cccc(C2(CNCc3ccncc3)CCOCC2)c1` stands 48.98%; under `COCCN1CCC2(CC1)CC(N1CCOCC1)c1cc(C)ccc12.O=C(O)C(F)(F)F.O=C(O)C(F)(F)F` (centres undefined), -78.91%; under `COc1ccc(C2CCCN2C(=O)NCCCn2cccn2)cc1` (centres undefined), -95.69%.
As to `CCn1cc(CN2CCCN(C3Cc4ccccc4C3)CC2)c(C)n1`, the “Percent Effect” value was determined as -9.026%.
In the case of `COc1ccc(NC(=O)CCN2CC=C(c3cnn(C)c3)CC2)c(C)c1` it was -34.98%.
Consider `CN(Cc1ccccn1)C1CC2(CCN(Cc3ccccn3)CC2)C1.O=C(O)C(F)(F)F.O=C(O)C(F)(F)F`, for which the “Percent Effect” value is reported as -38.28%.
In the case of `O=C(CCn1ccc2ccc(F)cc21)/N=c1\[nH]nc(C2CCCO2)s1` (centres undefined) it was -163.8%; in that of `FC1(F)CCN(Cc2ccccn2)CC12CCN(c1cnccn1)C2.O=C(O)C(F)(F)F.O=C(O)C(F)(F)F.O=C(O)C(F)(F)F` (centres undefined), 16.91%.
In the case of `CN(C)c1ccc(C(=O)NCC2(c3ccccc3)CCOCC2)cc1` it was -48.74%; in that of `Cn1ccnc1CN1CCCCC1c1nc(-c2ccccc2)no1` (centres undefined), -149.2%.
Under `O=C1NC(c2ccccc2)=N[C@@]12CC[C@@H]1CN(Cc3ccncc3)C[C@@H]12` stands 12.66%; under `CCCC1SCCN1C(=O)c1ccc(-n2ncc(C#N)c2N)cc1` (centres undefined), -3.634%.
With `CN(C)c1nc2c(c(N3CCc4ccccc4C3)n1)CCNC2`, the “Percent Effect” value was 30.67%.
In the case of `Cc1ccc(C(C(=O)O)N(C)CCN2CCOCC2)c(F)c1` (centres undefined) it was -35.14%; in that of `CC(=O)N(C)CC(=O)NCC1(c2c(F)cccc2F)CCCC1`, -102.3%.
For `CCCn1ncc(CN(Cc2ccsc2)Cc2ccco2)c1C`, the “Percent Effect” value stood at -133.4%.
Under `CNC(=O)c1cn2cc(-c3cccc(Cl)c3)n(CC=C(C)C)c(=O)c2n1` stands 56.44%; under `Cc1ncc(CNC(=O)N(CCCO)C2CCc3ccccc32)s1` (centres undefined), -63.88%; under `COc1ccc(N2CCN(C(=O)c3nc(Cl)sc3C(C)C)CC2)cc1`, -116.1%.
Under `COc1ccccc1N1CCC(CNS(=O)(=O)c2cccs2)C1` (centres undefined) stands 4.169%; under `CN(C)C(=O)CN1CCC2(COCc3cnc(N4CCOCC4)nc32)C1.O=C(O)C(F)(F)F` (centres undefined), 13%.
In the case of `Cc1cc(-c2cnn(CCNC(=O)CCn3cccn3)c2C2CC2)on1` it was -69.32%.
`Cc1nc(C2CCN(C)CC2)cc(N2CCOc3ccc(Cl)cc3C2)n1`: the “Percent Effect” value was 69.39%.
With `COCC(=O)N1Cc2ccnn2CC(COCCN(C)C)C1.O=C(O)C(F)(F)F.O=C(O)C(F)(F)F` (centres undefined), the “Percent Effect” value is reported as -13.35%.
Under `Cc1cc(I)c2c(c1)C(=O)C(CN1CCCC1)(CN1CCCC1)CO2` stands -91.39%; under `COCCN1CC[C@@H](O)[C@@H]1Cc1ccccc1.O=C(O)C(F)(F)F`, -35.17%.
Under `CCOc1cccc(CNC(C)c2ccc(-n3ccnc3)cc2)c1O` (centres undefined) stands 74.87%; under `COc1ccc2nnc(CCC(=O)Nc3nc4c(s3)CCCCC4)n2n1`, -7.858%.
`Cn1c2ccc(F)cc2c2ncn(CCN3CCOCC3)c(=O)c21`: the “Percent Effect” value is recorded as -139.8%.
Turning to `Cc1ccc(CN2CCC3(CC2)C(=O)NCCN3CC2CC2)o1`, the “Percent Effect” value is recorded as -112.7%.
In the case of `CCc1cnc(CN(C)C2CCN(CCCNS(C)(=O)=O)C2)o1` (centres undefined) it was -33.46%.
Regarding `Cc1noc(C)c1CN1C[C@@H]2CC(F)(F)C[C@@H]2C1.O=C(O)C(F)(F)F`, the “Percent Effect” value was -65.49%.
Turning to `CCCC(=O)N1CCc2c(CNS(C)(=O)=O)cncc2C1.Cl`, the “Percent Effect” value is recorded as -54.25%.
As to `Cc1cc(C)nc(Nc2cccc(C3CCCN(CCO)C3)n2)n1` (centres undefined), the “Percent Effect” value was 10.75%.
In the case of `Cc1ccc(C(=O)Nc2nnc(C3CC3)s2)c(-n2cnnn2)c1C` it was -130.7%; in that of `CC(NC(=O)c1cccs1)(C(N)=O)c1cccc(C(F)(F)F)c1` (centres undefined), -110.1%.
In the case of `O=C(Cn1ccc2sccc2c1=O)NCCC1=CCCCC1`, the “Percent Effect” value is -67.23%.
Under `Cc1cc(C[C@@H]2CCC[C@H]2NCc2cccc(F)c2F)on1.O=C(O)CC(O)(CC(=O)O)C(=O)O` stands -66.07%; under `CCC(=O)N1CC[C@H]2[C@H](C[C@@H](CN3CCCC3)N2c2nccs2)C1.O=C(O)C(F)(F)F.O=C(O)C(F)(F)F`, -82.37%.
In the case of `CCC(CO)N(C/C(C)=C/c1ccco1)Cc1ccco1` (centres undefined) it was -44.13%; in that of `CC(CCc1ccccc1)NC(=O)CNCCCN(C)C.O=C(O)C(=O)O` (centres undefined), -24.06%.
Take `Cc1nc(N2CCCC2)nc2c1CCN(C(=O)C(C)C)CC2`: the “Percent Effect” value is -54.78%.
As for `CN(C)CC1CN(Cc2ccc(F)cc2)Cc2nccn2C1.O=C(O)C(F)(F)F.O=C(O)C(F)(F)F` (centres undefined), the “Percent Effect” value was 12.77%.
Turning to `CN(C)C(=O)N1CCC2(CC(=O)N(c3cccc(C#N)c3)C2)C1` (centres undefined), the “Percent Effect” value is recorded as -56.91%.
In the case of `CC(=O)N1[C@H](CN(C)C)C[C@@H]2CN(C(=O)c3cccc(F)c3)CC[C@@H]21.O=C(O)C(F)(F)F`, the “Percent Effect” value is reported as -121.5%.
Turning to `Cc1nnc(NC(=O)NCc2ccc(OC3CCCC3)nc2)s1`, the “Percent Effect” value is 2.114%.
For `O=C(C1CCC1)N1CCC(C2CCN(Cc3ccc(Cl)cc3)C2)CC1` (centres undefined), the “Percent Effect” value amounted to 64.14%.
In the case of `CN1[C@H](Cn2cccn2)C[C@@H]2CN(C(=O)Cc3cccs3)CC[C@@H]21`, the “Percent Effect” value is recorded as -36.35%.
For `COc1ccc(C(NCc2cccc(C#N)c2)C2CC2)cc1` (centres undefined), the “Percent Effect” value is on record as 47.49%.
In the case of `COc1coc(C(=O)Nc2nc(-c3ccccn3)cs2)cc1=O` it was 19.28%; in that of `COCCN1CCC(NCc2cccc(F)c2)C1` (centres undefined), -58.84%.
In the case of `Cn1cnnc1CC1CCN(Cc2nn(C)c3cccc(Cl)c23)CC1` it was -15.19%.
On to `COc1ccccc1CN1CC(O)CN(C(=O)OCC(C)C)CC1=O` (centres undefined), for which the “Percent Effect” value is on record as -17.94%.
Consider `CC(C)n1c2ccccc2c2c1cc(C(=O)O)n2C(=O)N(C)C`, for which the “Percent Effect” value is given as -103.4%.
In the case of `O=C(Nc1cnn(COc2ccc(F)cc2Cl)c1)C1CC1` it was 66.71%; in that of `Cc1nn(C)c(N(C)C)c1CNC1CCOc2c(F)cccc21` (centres undefined), -94.95%.
Under `CCn1cnnc1CNC(=O)N1CCN(CC(C)C)CC1` stands -55.6%.
Under `CCCNC(=O)c1c(-n2cnnn2)sc2c1CCC2` stands -55.33%; under `CN(C)CC1(O)CCCN(C(=O)Cn2nc3ccccc3n2)CC1` (centres undefined), -95.76%.
Consider `CC(C)C(N)CNS(=O)(=O)Cc1cccc2cccnc12.Cl` (centres undefined), for which the “Percent Effect” value is recorded as 3.917%.
In the case of `Cc1nc(C)c(C(=O)N2CCN(CCOc3ccccc3C)CC2)o1`, the “Percent Effect” value is given as -41.56%.
Under `CCN1C[C@H]2[C@@H](C1)N(S(=O)(=O)c1ccccc1F)CC[C@H]2OC.O=C(O)C(F)(F)F` stands 45.85%; under `CC(C)c1ccc(C(=O)N2CCOCC2CC(=O)c2ccco2)cn1` (centres undefined), -33.41%.
